Assay outcomes from PubChem BioAssay.
Eya2 inh: Eya2 (human) phosphatase inhibition. recombinant Eya2, OMFP fluorescence dephosphorylation (OMFP is methylfluorescein phosphate). Potency, µM (series often up to 76.9 µM), inactives show top-dose activity, negative = inhibition, usual class: inhibitors. actives 0.006% (n = 330,000). AID 488837; note: potency is the fitted concentration of half-maximal effect; % is set by controls: 0 for no effect and ±100 for the full control effect
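Eya2 protein (added as 0.2 uM solution) was preincubated with compound for 10 min at ambient temperature in 50 mM HEPES pH 7.5, 50 mM NaCl, 5 uM MgCl2, 0.05% BSA, 1 mM DTT. OMFP (added at 50 uM) then reacted 10 min; fluorescence read at 485/525 nm.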
USP2a inh: USP2a (human) protease inhibition | O75604 | USP2 core, Ub-CHOP2 coupled fluorogenic reporter, 485/531 | Potency, µM (highest dose often 38.3 µM), inactives show at the highest dose activity change, negative = inhibition, actives largely listed as inhibitors | actives 0.01% (n = 330,000) | AID 463254;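 note: potency is the fitted concentration of half-maximal effect; plate controls were DMSO wells for no effect and full inhibition by NEM control for full effect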
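Cell-free coupled assay: 10nM USP2 core preincubated 30min RT with compound in Tris-HCl pH 8.0/CaCl2/CHAPS buffer, then 25nM Ub-CHOP2 and 25nM reporter substrate; fluorescence (Ex 485/Em 531) read after 60min RT, normalized to NEM inhibition, concentration-response curves fitted.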
GALK inhibitor: galactokinase (human) inhibition; P51570; Purified GALK, Kinase-Glo residual ATP luminescence; Potency, µM (series often up to 57.5 µM), for inactives: at the top dose activity change, negative = inhibition, hits mostly inhibitors; actives 0.007% (n = 270,000); note: potency is the fitted concentration of half-maximal effect; % is set by controls: 0 for no effect and ±100 for the full control effect
Target sequence (P51570 whole entry, looked up): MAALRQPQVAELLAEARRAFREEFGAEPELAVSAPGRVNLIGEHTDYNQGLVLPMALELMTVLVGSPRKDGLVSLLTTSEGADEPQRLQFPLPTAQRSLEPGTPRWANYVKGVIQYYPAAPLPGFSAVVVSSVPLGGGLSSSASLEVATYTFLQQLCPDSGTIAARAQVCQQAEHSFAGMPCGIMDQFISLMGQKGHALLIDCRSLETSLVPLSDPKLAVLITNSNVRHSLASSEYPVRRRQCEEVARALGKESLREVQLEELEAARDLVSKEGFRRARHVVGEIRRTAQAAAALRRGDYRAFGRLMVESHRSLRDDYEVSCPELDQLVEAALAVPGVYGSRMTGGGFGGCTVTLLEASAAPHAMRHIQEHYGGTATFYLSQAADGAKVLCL
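Compounds were pin-transferred into ATP buffer (35 uM final), then GALK plus galactose (5 nM, 100 uM final) was added. After 1 h at room temperature, Kinase-Glo Plus was added and luminescence read after 10 min.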
D1 potentiator: human D1 dopamine receptor positive modulation; P21728; HEK293 TREx D1 cells, calcium flux, dopamine EC20 potentiation; potentiation, % at 10 µM; actives 0.036% (n = 360,000); in the data active = potentiation above about 30%; note: 0% is about no effect
D1 antag: antagonists of human D1 dopamine receptor; actives 3.2% (n = 360,000); AID 504652; P21728; HEK293 TREx D1 cells, calcium flux, dopamine EC80; hits give low values; activity change, negative = inhibition, % at 10 µM; in the data active = activity change below about -30%; note: % is set by controls: 0 for no effect and ±100 for the full control effect
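After overnight tetracycline induction at 30 C, force-coupled D1 HEK293 cells took up a no-wash calcium dye at room temperature. Compounds were added and monitored 180 s, and the response to EC80 dopamine was then recorded.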
D1 agonist: agonists of human D1 dopamine receptor. actives 1% (n = 360,000). P21728. HEK293 T-REx D1 cells, calcium flux, agonist mode. activation, % at 2 µM; in the data active = activation above about 30%; note: 0% is about no effect
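Tetracycline-induced HEK293 TREx D1 cells, force-coupled to calcium signalling, were dye-loaded with a no-wash calcium kit. Compound was pin-added after a 10 s baseline. Fluorescence was read kinetically at 1 cycle/s for 180 s, with calcium rises flagged as agonism.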
An asterisk follows results filed as active; ? = inconclusive; · = no result given. Only some compounds are listed: those with a hit (about 3.9% of all), similar ones and a draw of the others. Unless noted, calls come from the whole dose curve; as a rule, active = well fitted inhibition curve with a large enough effect; inconclusive = small, poorly fitted or top-dose-only effect, or effect the other way; inactive = flat fitted curve, though single readings scatter.

SMILES	Eya2 inh	USP2a inh	GALK inhibitor	D1 potentiator	D1 antag	D1 agonist
CC(C)C(NC(=O)c1ccc(F)cc1)C(=O)N1CCOCC1 (configuration not stated)	-23.6%	5.3%	·	2.6	-5.9	4.6
COc1cc(CN(CCN(C)C)Cc2ccccc2)ccc1OCc1ccccc1	2.8%	1.2%	·	-16.8	-75.6*	25.0
COc1ccc(/C=C2\SC(=Nc3ccccc3)NC2=O)cc1	-19.6%	-2.1%	6.2%	-5.7	0.7	2.7
Cn1cnc(C(=O)N2CCN(C(=O)OC(C)(C)C)CC2)c1C(=O)N1CCN(C(=O)OC(C)(C)C)CC1	3.9%	0.9%	·	-0.5	-0.4	2.5
Clc1cccc(-c2ccc(/C=N/n3cnnc3)o2)c1Cl	-20.8%	-0.5%	-2.0%	-5.5	-61.1*	1.1
Cc1ccc(NC(=O)CN2C(=O)COc3ccc(S(=O)(=O)N4CCCCC4)cc32)cc1N(C)C	·	·	·	-4.3	-5.8	1.8
CC1CCN(Cc2c(O)ccc3c(=O)c(Oc4ccccc4Cl)c(C(F)(F)F)oc23)CC1	·	·	·	-6.2	12.9	-0.4
CCc1nn2c(=O)cc(COC(=O)CNC(=O)COc3ccc(C)cc3)nc2s1	·	·	·	-9.7	-51.5*	0.7
Cc1ccccc1N1C(=O)C(Cl)=C(N2CCOCC2)C1=O	1.4%	0.0%	3.7%	-3.3	-45.3*	0.9
C#CCOCCOCCOCCNc1nc(N2CCOCC2)nc(N2CCN(C(=O)CCCCCCCCCCNC(=O)[C@@H](CCC(=O)O)n3cc(CCCCCN)nn3)CC2)n1	-12.1%	0.0%	·	-3.5	-8.1	5.5
CCc1ccccc1NC(=O)Cn1cc(S(=O)(=O)N2CCCC2)c(S(=O)(=O)N2CCCC2)c1	·	·	·	-6.6	-11.6	-0.1
O=C(OCC(=O)c1cccs1)c1ccc(NC(=O)c2ccco2)cc1	5.8%	2.2%	-0.3%	-9.6	-33.0*	7.2
CN(C)S(=O)(=O)c1ccc(Cl)c(NC(=O)CN2CCc3ccccc3C2)c1	-19.6%	0.5%	6.8%	1.9	-19.4	0.7
COc1ccccc1CNC(=O)CCc1c(C)nn(-c2ccc(N3CCCC3)nn2)c1C	·	·	·	-6.2	-5.2	0.2
CCN(CC)CCOC(=O)c1ccc(NC(=O)CCCN2C(=O)/C(=C\c3cccs3)SC2=S)cc1	-29.9%	0.2%	-3.5%	-20.9	-65.9*	22.6
Cc1cc2c(s1)c1cnn(Cc3ccc(C)c(F)c3F)c(=O)c1n2C	·	·	·	-6.6	5.2	1.4
COc1cc(NC(=O)CCc2c(C)nn(-c3ccc4nncn4n3)c2C)cc(OC)c1OC	·	·	·	-4.3	19.4	4.2
O=C(COC(=O)CC1CCCC1)Nc1cccc(F)c1	-4.8%	1.8%	·	1.6	-30.6*	0.5
Cc1ccc(CSc2c(C)cnc3c2c(=O)n(C)c(=O)n3C)cc1	·	·	·	-0.9	·	1.4
Cc1ccc(S(=O)(=O)N2CCOCC2)cc1NC(=O)CSc1nnnn1C	4.4%	1.3%	9.4%	2.0	-35.1*	3.1
O=c1cc(-c2ccccc2)[nH]n1-c1nc2ccccc2s1	-8.6%	-6.9%	-3.0%	-8.4	-35.9*	-0.2
CN1C(=O)C(C)(C)c2cc(S(=O)(=O)N3CCN(c4ccccc4)CC3)ccc21	1.4%	-13.9%	·	-1.6	-39.8*	3.7
CC(C)Cc1ccc(C(C)C(=O)Nc2ccccc2O)cc1 (configuration not stated)	-10.9%	-1.7%	0.1%	-16.6	-26.4	64.9*
O=c1oc2ccccc2cc1-c1nc2ccccc2o1	-12.2%	0.3%	-0.6%	-10.1	-4.3	1.5
Cn1c(CNC(=O)CSc2nc(-c3ccccc3F)nc3cc(=O)[nH]n23)nc2ccccc21	·	·	·	-4.1	-57.6*	0.4
CCN(Cc1ccccc1)C(=O)CCc1c(C)nc2c(c(C)nn2-c2ccc(C)c(C)c2)c1C	·	·	·	-3.3	6.5	0.8
Cc1ccc(O)c(NC(=S)NC(=O)Cc2ccc(Cl)cc2)c1	-15.7%	-0.4%	2.7%	-27.6	-62.1*	95.7*
Cc1ccc(CS(=O)(=O)CCC(=O)NCc2ccccc2Cl)cc1	6.9%	1.3%	-0.4%	-7.3	-4.8	43.3*
CC(C)CN1CCC(=O)N([C@H](CSc2ccc(Br)cc2)Cc2ccccc2)CC1	-11.2%	2.7%	2.3%	2.6	-50.3*	9.3
